KB-V1 cytotox: kills drug-selected multidrug resistant KB-V1 cells | KB-V1 MDR cells viability, CellTiter-Glo, 72 h | Potency, µM (titrated, usually from 46.1 µM), hits mostly cytotoxic | 400,000 compounds, 3.4% hits; further: nearly all actives have a fitted effect of over 60% in size
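Following 72 h at 37 degrees C with compound, KB-V1 cell viability was read by CellTiter-Glo luminescence, medium being phenol-red-free DMEM plus 10% FBS; concentration-response parameters came from normalized, curve-fitted qHTS data.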
TDP1 cell CPT: growth inhibition of DT40 Tdp1-/-;hTDP1 cells with camptothecin (screen for TDP1 inhibitors) | chicken DT40 Tdp1-/-;hTDP1 cells + 20 nM CPT, ATP luminescence, 48 h | Potency, µM (highest dose often 46.2 µM), usual class: inhibitors | 420,000 compounds, 12% hits | AID 686979; further: nearly all actives have a fitted effect of over 55% in size
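Cell growth measured by CellTiter-Glo luminescence after a minimum 48 h, 37 C compound exposure with 20 nM CPT in Tdp1-knockout DT40 cells stably expressing hTDP1, seeded 400/well; qHTS titration format.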
TDP1 cell noCPT: qHTS for Inhibitors of human tyrosyl-DNA phosphodiesterase 1 (TDP1): qHTS in cells in absence of CPT; DT40 Tdp1-/- hTDP1 cells, no CPT, ATP luminescence, 48 h; Potency, µM (series often up to 46.2 µM), hits mostly inhibitors; 420,000 compounds, 15% hits; further: nearly all actives have a fitted effect of over 55% in size
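Luminescent ATP content (CellTiter-Glo) served as the growth readout. Knockout chicken DT40 cells expressing human TDP1 were exposed to compounds without camptothecin for a minimum 48 hr at 37 °C.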
HT1080 IDH1KD tx: toxicity to HT-1080 IDH1 knockdown cells (counter line); HT-1080 IDH1 knockdown viability, ATP luminescence, 48 h; Potency, µM (titrated, usually from 46.1 µM), usual class: cytotoxic; 360,000 compounds, 2% hits; AID 686971
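Cytotoxicity counter-line: IDH1KD HT-1080, 48 h, CellTiter-Glo. Curves classed by r2, magnitude and activity.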
HT1080-NT tox: kills 2HG-producing HT-1080-NT fibrosarcoma cells. AID 686970. Potency, µM (highest dose often 46.1 µM), most hits filed as cytotoxic. HT-1080-NT fibrosarcoma viability, CellTiter-Glo ATP luminescence, 48 h. 360,000 compounds, 1.6% hits;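 further: NT is the 2HG producing partner of a matched IDH1 knockdown line; nearly all actives have a fitted effect of over 55% in size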
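Luminescent CellTiter-Glo readout after 48 hours of compound exposure at 37 degrees C defined viability of HT-1080-NT cells. Activity was normalized to DMSO wells and cell-free media wells; concentration-response curves were fitted and assigned curve classes.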
KB-3-1 tox: kills parental KB-3-1 adenocarcinoma cells. 400,000 compounds, 1.4% hits. KB-3-1 viability, CellTiter-Glo ATP luminescence, 72 h. Potency, µM (highest dose often 46.1 µM), usual class: cytotoxic. AID 1347075; further: nearly all actives have a fitted effect of over 60% in size
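Luminescent ATP read-out (CellTiter-Glo) measures survival of drug-naive KB-3-1 cells after 72 h compound exposure at 37 °C. Titration series was screened from lowest to highest concentration, with DMSO vehicle plates as background controls.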
Each line names hits and unclear results; the compound was inactive in the other large screens. Sampled rows, rich in hits. Any-hit rate of the full collection: about 19%. The call rests on the fitted dose curve; in most records, active means well fitted curve in the direction sought with a large enough effect; inconclusive means small, poorly fitted or top-dose-only effect, or another doubt; inactive means no such curve, though single readings can be large; an effect the other way counts as inactive or inconclusive.

O=C(C1CCN(S(=O)(=O)c2cccc3cccnc23)CC1)N1CCCC1	none
Cc1ccc(SCC(=O)OCC(=O)N(CCC#N)c2ccccc2)cc1C	KB-3-1 tox inconclusive
Fc1ccc(-c2csc3ncnc(N4CCN(Cc5ccccc5)CC4)c23)cc1	TDP1 cell CPT 20.6µM, TDP1 cell noCPT 14.6µM (no result: KB-V1 cytotox, KB-3-1 tox)
Cc1noc(C)c1NC(=O)N(C)C[C@@H]1Oc2ncc(Br)cc2C(=O)N([C@@H](C)CO)C[C@@H]1C	none
CC1=CC(C)(C)N2C(=O)C3(SCC(=O)N3c3ccc(O)cc3)c3cc(C)cc1c32 (configuration not stated)	none
CCOC(=O)C(C)Oc1cccc2c(=O)n(CC(=O)Nc3ccc4c(c3)OCCO4)ccc12 (configuration not stated)	none
COC(=O)Nc1ccc2c(c1)N(C(=O)CCN1CCN3CCCC3C1)c1ccccc1S2 (configuration not stated)	TDP1 cell CPT 13µM, TDP1 cell noCPT inconclusive
C=CCOc1c(Br)cc(/C=C2\SC(=Nc3ccccc3)NC2=O)cc1OC	TDP1 cell CPT inconclusive, TDP1 cell noCPT 21µM
O=C(Nc1cccc(S(=O)(=O)N2CCOCC2)c1)c1ccc2ccccc2n1	KB-V1 cytotox inconclusive, TDP1 cell CPT inconclusive, TDP1 cell noCPT inconclusive
COc1ccc(C(NC(=O)C2CCN(C/C=C/c3ccc(OC(C)=O)c(OC)c3)CC2)c2ccccn2)cc1 (configuration not stated)	TDP1 cell CPT inconclusive, TDP1 cell noCPT 20.6µM, HT1080 IDH1KD tx inconclusive, HT1080-NT tox inconclusive
CC(C)C[C@H]1CN=C(Nc2ccccc2)N1CC1CCC(C)CC1 (some centres not stated)	TDP1 cell CPT inconclusive, TDP1 cell noCPT 18µM
COc1ccc(C(=O)/C=C/Nc2c(C)n(C)n(-c3ccccc3)c2=O)cc1OC	KB-V1 cytotox inconclusive, TDP1 cell CPT 23µM, TDP1 cell noCPT 16µM, HT1080 IDH1KD tx inconclusive, HT1080-NT tox inconclusive, KB-3-1 tox inconclusive
COc1ccc(CN(CCCN)c2ccc(Br)cn2)cc1	TDP1 cell CPT inconclusive, TDP1 cell noCPT 11µM, HT1080 IDH1KD tx inconclusive, HT1080-NT tox inconclusive (no result: KB-V1 cytotox, KB-3-1 tox)
COc1cccc(C#Cc2cnc3c(c2)C(=O)N([C@@H](C)CO)C[C@H](C)[C@H](CN(C)C(=O)C2CCC2)O3)c1	TDP1 cell CPT inconclusive, TDP1 cell noCPT 13µM
CC(=O)C1=C(O)CC(c2ccccc2)CC1=NCCc1c(C)[nH]c2ccc(C)cc12 (configuration not stated)	TDP1 cell CPT inconclusive, TDP1 cell noCPT inconclusive
COc1ccc2c(c1)c1c(c(=O)n(-c3ccc(OC)c(OC)c3)c(=O)n1Cc1ccccc1C)n2C	none (no result: KB-V1 cytotox, HT1080 IDH1KD tx, HT1080-NT tox, KB-3-1 tox)
COc1ccc(-c2ccc3c(N)c(C(=O)NC(C)C)sc3n2)cc1OC	TDP1 cell noCPT 16.4µM, KB-3-1 tox inconclusive
CC1(c2nnnn2-c2ccc3c(c2)OCCO3)CCC(=O)N1CCc1ccccc1F (configuration not stated)	KB-V1 cytotox inconclusive, TDP1 cell CPT inconclusive, TDP1 cell noCPT inconclusive
CCN(CC)CCCN(Cc1cc2cc(OC)ccc2[nH]c1=O)C(=O)Nc1ccccc1	TDP1 cell CPT inconclusive, TDP1 cell noCPT inconclusive, HT1080 IDH1KD tx inconclusive, HT1080-NT tox inconclusive
CN(C(=O)c1cccc(NC(=O)Cc2ccc(NC(=O)C3CCCN(C(=O)C4CC4)C3)cc2)c1)C1CCCC1 (configuration not stated)	TDP1 cell noCPT inconclusive
CCC(C)NC(=O)CN1C(=O)c2cccnc2Sc2ccccc21 (configuration not stated)	TDP1 cell CPT inconclusive (no result: HT1080 IDH1KD tx, HT1080-NT tox)

Screening results deposited in PubChem by National Center for Advancing Translational Sciences (NCATS).
